These results are taken from PubChem BioAssay.

Active and inactive are the calls of the source. Unless noted, how the calls were made is not given here.

Assay [1] is described as follows: compounds binding Alexa647 anti-His antibody – biochemical, small-molecule microarray, 635 nm fluorescence, artefact control for SMM control protein annotation, primary screen (AID 1128).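 Further: score merges feature fluorescence with signal-to-noise for each printed compound spot.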 To be noted: higher = more signal.
The subject of assay [2] is Human papillomavirus type 1a E7 protein (residues 1-88). As to the kind of experiment: HPV1a E7 small-molecule binders, primary screen, biochemical, small-molecule microarray, residues 1-88, 635 nm (AID 1129). To be noted: small-molecule microarray binding, fluorescence 635 nm; higher = more signal.
Assay [3] deals with Focal adhesion kinase 1 (Homo sapiens) (UniProt Q05397). The experiment in a line: PTK2 protein binding on printed compound slides – biochemical, small-molecule microarray, 635/667 nm fluorescence, BSA, DTT, primary screen (AID 1130).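 Further: composite of spot emission at 667 nm and signal to noise over triplicate slides.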 The note with it: 635 nm fluorescence, higher = more signal.
Chain of Focal adhesion kinase 1 (Homo sapiens) (Q05397 whole entry, looked up): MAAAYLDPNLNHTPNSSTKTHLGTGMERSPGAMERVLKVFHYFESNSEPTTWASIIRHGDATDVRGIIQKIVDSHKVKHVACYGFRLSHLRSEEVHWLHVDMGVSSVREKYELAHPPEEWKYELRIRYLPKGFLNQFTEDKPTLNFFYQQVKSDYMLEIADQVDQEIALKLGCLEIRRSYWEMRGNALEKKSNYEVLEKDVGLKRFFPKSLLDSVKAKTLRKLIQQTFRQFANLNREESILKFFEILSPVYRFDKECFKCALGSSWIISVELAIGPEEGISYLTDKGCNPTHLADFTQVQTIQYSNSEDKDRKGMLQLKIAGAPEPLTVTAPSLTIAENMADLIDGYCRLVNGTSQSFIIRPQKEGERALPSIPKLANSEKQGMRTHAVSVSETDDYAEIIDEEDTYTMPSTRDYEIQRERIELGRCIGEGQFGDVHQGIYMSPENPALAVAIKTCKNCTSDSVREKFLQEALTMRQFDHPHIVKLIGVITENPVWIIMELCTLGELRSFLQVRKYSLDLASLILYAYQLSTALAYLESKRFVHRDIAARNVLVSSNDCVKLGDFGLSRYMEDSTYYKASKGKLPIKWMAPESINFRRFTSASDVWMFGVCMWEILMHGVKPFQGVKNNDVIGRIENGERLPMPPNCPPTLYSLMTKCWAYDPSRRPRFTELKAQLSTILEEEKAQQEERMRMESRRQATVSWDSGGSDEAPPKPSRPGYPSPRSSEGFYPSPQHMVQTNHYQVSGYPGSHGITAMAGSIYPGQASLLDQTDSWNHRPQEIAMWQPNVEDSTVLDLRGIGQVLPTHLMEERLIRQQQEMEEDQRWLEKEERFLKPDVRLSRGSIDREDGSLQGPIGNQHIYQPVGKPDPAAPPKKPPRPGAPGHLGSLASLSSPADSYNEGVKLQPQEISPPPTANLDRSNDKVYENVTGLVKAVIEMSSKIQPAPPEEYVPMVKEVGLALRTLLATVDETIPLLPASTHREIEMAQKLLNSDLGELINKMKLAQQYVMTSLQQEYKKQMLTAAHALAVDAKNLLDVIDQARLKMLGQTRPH
The subject of assay [4] is Fibrinogen (Alexa647-labelled). The experiment in a line: Alexa647-fibrinogen binding to printed small molecules – biochemical, small-molecule microarray, 635/667 nm fluorescence, artefact control for SMM control-protein annotation, profiling panel (AID 1131).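 Further: z-score merges 667 nm fluorescence with per-spot signal-to-noise over triplicate slides.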 The note with it: fibrinogen-A647 binding fluorescence, higher = more signal.
The target of assay [5] is Follistatin (Homo sapiens) (UniProt P19883). As to the kind of experiment: FST protein binding to printed compounds – biochemical, small-molecule microarray, 635/667 nm fluorescence, primary screen (AID 1132). The note with it: 635 nm fluorescence, higher = more signal.
Chain of Follistatin (Homo sapiens) (P19883 whole entry, looked up): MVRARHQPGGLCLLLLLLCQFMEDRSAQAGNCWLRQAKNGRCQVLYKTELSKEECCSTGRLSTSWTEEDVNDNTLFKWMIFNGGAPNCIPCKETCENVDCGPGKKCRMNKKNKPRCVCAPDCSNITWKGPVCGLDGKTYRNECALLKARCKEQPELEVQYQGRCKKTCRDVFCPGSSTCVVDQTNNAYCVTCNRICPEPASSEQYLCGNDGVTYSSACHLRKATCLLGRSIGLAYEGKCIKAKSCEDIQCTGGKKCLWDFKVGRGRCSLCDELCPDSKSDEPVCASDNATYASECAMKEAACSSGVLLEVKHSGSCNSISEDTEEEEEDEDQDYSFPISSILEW
Assay [6] addresses Fibroblast growth factor 2 (Homo sapiens) (UniProt P09038). The experiment in a line: basic fibroblast growth factor binding to printed compounds – biochemical, small-molecule microarray, 635/667 nm fluorescence, primary screen (AID 1133). To be noted: FGF2, fluorescence 635/667, higher = more signal.
Assay [7] is described as follows: JC-1 mitochondrial potential readout, lung cancer cells – cell-based, A549, JC-1 fluorescence, basal, 24 h, 100 nL, profiling panel (AID 1138).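 Further: A549 lung adenocarcinoma cells under basal conditions with no added stimulus; test concentration not given here.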 The note with it: higher = more signal.
Assay [8] deals with Lefty1. As to the kind of experiment: Lefty1 protein binding to printed compounds – biochemical, small-molecule microarray, 635/667 nm fluorescence, primary screen (AID 1139). The note with it: fluorescence 635/667, higher = more signal.
Assay [9] has as its system wheat germ agglutinin (Triticum aestivum), Alexa647-labelled. The experiment in a line: Alexa647-WGA lectin binding to printed small molecules – biochemical, small-molecule microarray, 635/667 nm fluorescence, artefact control for SMM control-protein annotation, profiling panel (AID 1140).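 Further: score merges 667 nm feature emission with signal to noise over triplicate slides.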 To be noted: WGA-A647 binding, 635 nm fluorescence, higher = more signal.
Assay [10] concerns the target Luciferin 4-monooxygenase (Photinus pyralis) (UniProt P08659). The experiment in a line: inhibition of purified Photinus pyralis luciferase – biochemical, luminescence, purified enzyme, 2006 set, primary screen (AID 1141).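 Further: cell-free assay with purified firefly luciferase at 100 ng per well in PBS; test concentration not given here.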 To be noted: purified firefly luciferase, SteadyGlo luminescence, 30 min; higher = more signal, called active from +8 up or from −8 down.
Assay [11] relates to Wnt5a (protein binding on small-molecule microarray). As to the kind of experiment: small molecules binding Wnt5a protein – biophysical, small-molecule microarray, 635/667 nm fluorescence, primary screen (AID 1142).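 Further: fluorescence read at 667 nm with signal to noise per printed feature.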 The note with it: 635 nm fluorescence, higher = more signal.
Assay [12] in a line: ATP-based viability of Huh7 replicon cells – cell-based, CellTiter-Glo luminescence, basal, 48 h, cytotoxicity control for HCV replication inhibitor project, primary screen (AID 1143).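 Further: Huh7 hepatoma cells carrying a hepatitis C replication reporter with no stimulus; test concentration not given here.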 The note with it: higher = more signal, called active from +8 up or from −8 down. On the technique in general: In antiviral work, replicon cells carry a viral genome segment that copies itself.
Assay [13] is described as follows: Pseudomonas biofilm growth suppression – PAO1 strain, BacTiter-Glo luminescence, LB-PBS, primary screen (AID 1144). To be noted: P. aeruginosa PAO1 biofilm, 12 h, higher = more signal.
Assay [14] in a line: basal CRE-LacZ reporter activity in PC12 – cell-based, unstimulated, primary screen (AID 1145). To be noted: no forskolin, luminescence, 4.5 h, higher = more signal, called active from +8 up or from −8 down.
Assay [15] in a line: forskolin-driven CRE-LacZ activity in PC12 – cell-based, CRE-LacZ reporter, forskolin-stimulated, primary screen (AID 1146).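 Further: PC12 cells with 6xCRE LacZ reporter stimulated by forskolin 10 µM; beta-galactosidase reporter signal reflecting CREB driven transcription.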 To be noted: luminescence, 4.5 h, higher = more signal, called active from +8 up or from −8 down.
Assay [16] has as its target Streptavidin (Streptomyces avidinii) (UniProt P22629). As to the kind of experiment: compounds binding control protein streptavidin – biophysical, small-molecule microarray, 635/667 nm fluorescence, artefact control for SMM compound annotation, primary screen (AID 1147).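 Further: signal reflects streptavidin binding to arrayed compounds as a control protein.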 The note with it: higher = more signal.
The nature of assay [17]: probe aInhba binding on compound microarray – biochemical, small-molecule microarray, 635/667 nm fluorescence, primary screen (AID 1148).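 Further: score merges 667nm spot fluorescence with signal-to-noise for antibody binding to printed compounds.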 To be noted: higher = more signal.
Assay [18] has as its target Torsin-1A (Homo sapiens) (UniProt O14656). As to the kind of experiment: TOR1A wild-type binding on microarray – cell lysate, small-molecule microarray, lysate, 635/667 nm, primary screen (AID 1149). To be noted: COS7 hTOR1A-WT lysate, 635 nm fluorescence, higher = more signal.
The target is the same in assay [19]. As to the kind of experiment: torsin A mutant lysate binding on microarrays – cell lysate, small-molecule microarray, COS7 lysate, 635/667 nm fluorescence, primary screen (AID 1150).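 Further: score pools 667 nm emission and signal to noise measuring lysate protein binding.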 To be noted: COS7 hTOR1A mutant lysate, 635 nm fluorescence, higher = more signal.
Assay [20] deals with Sonic hedgehog protein (Shh). The experiment in a line: Sonic hedgehog microarray binding compounds – biochemical, small-molecule microarray, 635/667 nm fluorescence, primary screen (AID 1151).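 Further: Shh protein binding to compounds spotted on small-molecule microarray slides; score combines spot fluorescence intensity with signal-to-noise across triplicate slides.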 To be noted: 635 nm fluorescence, higher = more signal.

Chain of Streptavidin (Streptomyces avidinii) (P22629 whole entry, looked up): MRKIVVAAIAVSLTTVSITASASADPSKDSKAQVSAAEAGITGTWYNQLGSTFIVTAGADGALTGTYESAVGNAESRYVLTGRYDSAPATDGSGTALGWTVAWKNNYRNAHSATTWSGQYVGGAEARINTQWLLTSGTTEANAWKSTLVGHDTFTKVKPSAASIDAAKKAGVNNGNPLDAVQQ
Chain of Torsin-1A (Homo sapiens) (O14656 whole entry, looked up): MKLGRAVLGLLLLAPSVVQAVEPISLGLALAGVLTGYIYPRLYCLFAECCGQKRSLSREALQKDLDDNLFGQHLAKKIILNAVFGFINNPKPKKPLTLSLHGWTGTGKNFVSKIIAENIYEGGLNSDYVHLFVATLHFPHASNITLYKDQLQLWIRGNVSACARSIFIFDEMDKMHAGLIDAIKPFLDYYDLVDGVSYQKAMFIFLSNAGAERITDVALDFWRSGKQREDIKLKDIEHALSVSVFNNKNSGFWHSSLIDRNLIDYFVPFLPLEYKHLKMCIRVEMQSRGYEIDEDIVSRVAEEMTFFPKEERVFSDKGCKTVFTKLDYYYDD
Chain of Luciferin 4-monooxygenase (Photinus pyralis) (P08659 whole entry, looked up): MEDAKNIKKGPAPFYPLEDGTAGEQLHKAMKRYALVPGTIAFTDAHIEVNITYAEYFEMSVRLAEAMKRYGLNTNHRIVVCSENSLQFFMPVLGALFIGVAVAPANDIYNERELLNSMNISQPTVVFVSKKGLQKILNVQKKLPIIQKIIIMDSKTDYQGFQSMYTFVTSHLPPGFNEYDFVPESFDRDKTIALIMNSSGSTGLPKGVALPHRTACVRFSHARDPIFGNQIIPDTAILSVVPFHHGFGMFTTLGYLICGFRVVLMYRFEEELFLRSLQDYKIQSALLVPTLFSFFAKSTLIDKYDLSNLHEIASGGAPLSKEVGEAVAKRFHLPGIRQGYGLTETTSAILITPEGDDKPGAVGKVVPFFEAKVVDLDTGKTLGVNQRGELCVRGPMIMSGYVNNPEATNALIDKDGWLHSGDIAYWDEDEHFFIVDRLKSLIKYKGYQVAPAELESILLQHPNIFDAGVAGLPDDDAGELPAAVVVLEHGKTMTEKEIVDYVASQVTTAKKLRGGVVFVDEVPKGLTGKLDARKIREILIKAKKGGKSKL
Chain of Fibroblast growth factor 2 (Homo sapiens) (P09038 whole entry, looked up): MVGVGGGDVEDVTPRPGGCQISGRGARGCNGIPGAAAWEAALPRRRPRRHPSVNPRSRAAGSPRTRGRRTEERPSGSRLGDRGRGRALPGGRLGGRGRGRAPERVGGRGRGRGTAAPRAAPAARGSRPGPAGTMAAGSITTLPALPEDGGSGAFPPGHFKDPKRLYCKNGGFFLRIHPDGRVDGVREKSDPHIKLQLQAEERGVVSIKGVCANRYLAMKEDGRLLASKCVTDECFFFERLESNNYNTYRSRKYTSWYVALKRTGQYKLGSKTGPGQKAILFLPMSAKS

For `C=C(CCCC)/C(=C/C[C@H](OC(C)=O)c1ccc(CO)o1)c1cnc2ccccc2c1`, the composite z-score was 0.867 in assay [1]; 1.18 in assay [2]; -0.0622 in assay [3]; 0.713 in assay [4]; 1.27 in assay [5]; 1.18 in assay [6]. Also, the composite z-score in [8] amounted to 1.29; in assay [9], 1.18; in assay [11], 0.465; in [16], 1.25; in [17], 0.0278; in assay [18], 0.749. For the same compound, the composite z-score was found to be 1.08 in assay [19] and 1.89 in assay [20]. The z-score in [7] was -0.566; in assay [10], -1.88 (inactive); in assay [12] it was 0.665 (inactive); in [13], -1.22 (inactive); in [14], 0.0563 (inactive); in assay [15], 1.65 (inactive).

With `NCCCCCNC(=O)[C@H]1C[C@H]2C(=O)NCC(=O)N2[C@H]1c1cccc(OCCO)c1`, the composite z-score in [1] was 0.524; in assay [2], 0.817; in [3] it was 0.369; in assay [4], 0.909; in assay [5], 1.26; in assay [6], 1.08. For the same compound, the composite z-score in [8] is 1.5; in [9] it was 0.739; in assay [11] it was 0.584; in [16], 0.579; in assay [17], -0.144; in assay [18], 0.483. Also, the composite z-score in assay [19] was 0.727; in assay [20], 2.01. Further, the z-score in assay [7] was 0.431; in [10], 0.199 (inactive); in assay [12], 0.241 (inactive); in [13], -0.147 (inactive); in assay [14], -1.08 (inactive); in [15] it was 0.0161 (inactive).

As for `CCCNC(=O)[C@@H]1c2ccccc2C(=O)N(Cc2ccccc2)[C@H]1c1ccc(CO)cc1`, the composite z-score in assay [1] is 1.88; in assay [2], -0.081; in assay [3], -0.255; in assay [4] it was 0.213; in [5], 0.122; in assay [6], -0.193. The composite z-score in assay [8] is -0.82; in assay [9] it was 0.935; in assay [11], -0.0869; in assay [16] it was 0.624; in assay [17] it was -0.0405; in [18] it was -0.468. Further, the composite z-score in assay [19] is -0.221; in assay [20], -0.461. The z-score in [7] is -0.109; in assay [10], -0.322 (inactive); in assay [12], -1.98 (inactive); in [13], -0.112 (inactive); in assay [14], -0.179 (inactive); in assay [15] it was 0.0988 (inactive).

Turning to `COCCOC(=O)N1C(=O)[C@@]2(c3cc(C#CCNC(N)=O)ccc31)[C@H](c1ccc(OCCO)cc1)N1[C@H](c3ccccc3)[C@H](c3ccccc3)OC(=O)[C@H]1[C@@H]2C(=O)N1CCc2cc(OC)c(OC)cc2C1`, the composite z-score in [1] worked out at 0.276; in assay [2] it was 0.665; in [3], 0.145; in [4] it was 0.531; in assay [5] it was 1.38; in [6] it was 1.2. In addition, the composite z-score was 0.658 in [8]; 0.848 in assay [9]; 0.426 in assay [11]; 0.175 in assay [16]; -0.0136 in [17]; 0.0053 in [18]. In addition, the composite z-score in assay [19] was -0.193; in assay [20] it was 0.815. The z-score was -1.41 in assay [7]; -0.702 (inactive) in assay [10]; -0.0916 (inactive) in assay [12]; -1.59 (inactive) in assay [13]; -0.471 (inactive) in [14]; -0.644 (inactive) in [15].

On to `CN1C(=O)C2C=CC(C(O)c3ccccn3)N(Nc3ccccc3)C2C1=O` (stereo not given), for which the composite z-score in [1] is 0.621; in assay [2] it was 0.302; in [3], -0.187; in assay [4], 1.03; in assay [5], 0.563; in assay [6] it was 0.213. Further, the composite z-score in assay [8] is 0.125; in assay [9], 0.489; in [11] it was -0.0522; in [16] it was 0.324; in assay [17], -0.0069; in assay [18] it was 0.884. For the same compound, the composite z-score is -0.179 in assay [19] and 0.207 in assay [20]. For the same compound, the z-score in [7] was -0.633; in [10], -1.12 (inactive); in assay [12], 0.901 (inactive); in assay [13] it was -0.652 (inactive); in assay [14] it was 0.0467 (inactive); in [15], 0.4 (inactive).
